Sampled rows, rich in hits. Any-hit rate of the full collection: about 5.6%.
Gal4-VP16 FLuc = VP16 counterscreen qHTS for inhibitors of ROR gamma transcriptional activity; Potency, µM (highest dose often 53.6 µM), actives largely listed as inhibitors; hit rate 3.5% among 310,000; Drosophila S2 Gal4-VP16 UAS-luciferase, luminescence, 20 h;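 further: Gal4-VP16 expression switched on by copper sulfate through the metallothionein promoter; nearly all actives have a fitted effect of over 50% in size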
CtBP-E1A inh = qHTS Assay for Inhibitors of the CtBP/E1A Interaction; AlphaScreen GST-E1A/His-CtBP binding, 1536-well; stronger effect = lower value; hit rate 0.49% among 340,000; AID 651724, 2012; activity change, % (no concentration beside the values); in the data active means activity change below about -65%; inconclusive means mostly about -30% to -63%
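Homogeneous bead-based format: GST-tagged E1A captured on glutathione donor beads, His-tagged CtBP on nickel acceptor beads; compounds precede bead addition by 2 h at 37 °C.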
Six1-Eya2 inh = qHTS Assay for Inhibitors of the Six1/Eya2 Interaction; Homeobox protein SIX1 (Homo sapiens) + Protein phosphatase EYA2 (Homo sapiens), …; AlphaScreen GST-Six1/His-Eya2 binding, biochemical; stronger effect = lower value; activity change, % (no concentration beside the values); hit rate 0.56% among 360,000; AID 651725, 2012; in the data active means activity change below about -65%; inconclusive means mostly about -30% to -63%
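Compounds are tested against tagged Six1 and Eya2 proteins bridged by glutathione donor and nickel acceptor beads; after a one-hour incubation at 37 °C without light, AlphaScreen emission is recorded.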
RORgamma inh = qHTS for inhibitors of ROR gamma transcriptional activity; Nuclear receptor ROR-gamma (Mus musculus), P51450; Drosophila S2 Gal4-RORgamma UAS-luciferase reporter, 20 h; Potency, µM (titrated, usually from 53.6 µM), hits mostly inhibitors; hit rate 5.4% among 310,000; AID 2551, 2010; further: nearly all actives have a fitted effect of over 60% in size
Target sequence (P51450 whole entry, looked up, the tested form may be a part): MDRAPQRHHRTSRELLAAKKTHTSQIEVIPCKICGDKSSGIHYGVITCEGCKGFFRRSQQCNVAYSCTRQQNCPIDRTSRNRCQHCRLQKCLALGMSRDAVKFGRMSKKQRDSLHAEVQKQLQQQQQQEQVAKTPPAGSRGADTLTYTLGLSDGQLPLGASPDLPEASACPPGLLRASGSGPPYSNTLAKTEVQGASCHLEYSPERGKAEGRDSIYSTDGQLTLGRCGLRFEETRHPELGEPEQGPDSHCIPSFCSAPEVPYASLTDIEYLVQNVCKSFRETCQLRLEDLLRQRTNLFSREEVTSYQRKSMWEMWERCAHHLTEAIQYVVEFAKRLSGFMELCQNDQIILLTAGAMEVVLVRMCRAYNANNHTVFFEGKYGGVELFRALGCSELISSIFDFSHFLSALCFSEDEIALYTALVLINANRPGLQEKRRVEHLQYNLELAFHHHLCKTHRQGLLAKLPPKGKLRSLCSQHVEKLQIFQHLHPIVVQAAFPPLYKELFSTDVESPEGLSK
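Using a luciferase readout, inhibitors were identified by reduced reporter activity in Drosophila cells coexpressing a copper-inducible Gal4–ROR gamma fusion and UAS-driven Photinus luciferase, incubated 20 hr after 700 uM copper sulfate.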
PKM2 act = qHTS Assay for Activators of Human Muscle isoform 2 Pyruvate Kinase; Potency, µM (highest dose often 57.5 µM), usual class: activators; purified PKM2, Kinase-Glo ATP luminescence, activation; response scale: 0% is enzyme alone, no compound; hit rate 0.34% among 260,000; further: nearly all actives have a fitted effect of over 55% in size
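Purified hPK-M2 (>95%) run at intermediate activity with 0.1 mM ADP and 0.5 mM PEP in 50 mM imidazole pH 7.2, KCl, MgCl2; 1 h room temperature. ATP formed read by Kinase-Glo luminescence; normalized to uninhibited and no-enzyme controls.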
Of the large screens only hits and unclear results are named; the others gave an inactive call. Unless noted, the call rests on the fitted dose curve; in most records, active means well fitted curve in the direction sought with a large enough effect; inconclusive means small, poorly fitted or top-dose-only effect, or another doubt; inactive means no such curve, though single readings can be large; an effect the other way counts as inactive or inconclusive.

CCc1nnc(NC(=O)c2ccc(S(=O)(=O)N3CCc4ccccc4C3)cc2)s1	none
CC(C)(C)c1ccc(C(=O)NNC(=O)CNC(=O)c2cccs2)cc1	none (no result: Gal4-VP16 FLuc, RORgamma inh, PKM2 act)
CC(=O)C1=C(C)NC(SCC(=O)c2ccccc2)=C(C#N)C1CC(C)C (stereo not drawn)	Gal4-VP16 FLuc inconclusive, RORgamma inh 11µM
O=C(OCC(=O)N1CCN(C(=O)c2ccco2)CC1)c1cc(-c2ccc(Cl)c(Cl)c2Cl)nc2ccccc12	Gal4-VP16 FLuc inconclusive, PKM2 act inconclusive
CC(/C=N/Nc1nc(C)cc(C)n1)=C\c1ccc(C(C)C)cc1	Gal4-VP16 FLuc inconclusive, RORgamma inh 11.2µM
Nc1ccn([C@@H]2O[C@H](CNCc3ccc(Oc4cc(-n5cccn5)ncn4)cc3)[C@@H](O)[C@H]2O)c(=O)n1	none (no result: Gal4-VP16 FLuc, RORgamma inh, PKM2 act)
C/C(Cl)=C\Cn1c(O)c(N=NC(N)=S)c2cc(Br)ccc21	Gal4-VP16 FLuc 3.2µM, Six1-Eya2 inh inconclusive, RORgamma inh 3.2µM
COc1ccc(C)c2sc(NC(=O)c3cccc(N4C(=O)CCC4=O)c3)nc12	none
CCOC(=O)Nc1sc2c(c1C(=O)OCC)CCC2	none
Cc1sc2ncnc(N3CCN(Cc4ccccc4)CC3)c2c1-c1ccccc1	none
CCOc1ccc(C2C(C#N)=C(N)SC(N)=C2C#N)cc1OCC	Gal4-VP16 FLuc 7.94µM
CC1(C)CC(=O)C=C(c2cccc(Cl)c2O)C1	none (no result: Gal4-VP16 FLuc, RORgamma inh, PKM2 act)
Cc1ccc(S(=O)(=O)N(C)C)cc1NC(=S)N1CCc2ccccc21	RORgamma inh 10µM
O=C(Nc1ccccn1)c1ccc(Cl)s1	none
O=C(CSc1nnc(-c2ccccn2)o1)Nc1ccccc1	none
CN(C)c1ccc(/C=N/N=C(N)N)cc1[N+](=O)[O-]	Six1-Eya2 inh inconclusive
COc1cc(C(=O)Cc2nc3ccccc3n2C)cc(OC)c1OC	Gal4-VP16 FLuc 13µM, RORgamma inh 6.3µM
Oc1ccccc1/C=N/NC(=S)NC1CC2CCC1C2 (stereo not drawn)	Gal4-VP16 FLuc 10µM, CtBP-E1A inh -84.4, Six1-Eya2 inh -85.0, RORgamma inh 6.31µM
Cc1cccc(NCC(=O)N/N=C\c2ccc[nH]2)c1	Gal4-VP16 FLuc inconclusive, RORgamma inh 8.9µM
O=C(NC1CCCCC1)c1ccc2snnc2c1	none
Fc1ccc(-c2c[nH]c(=S)n2Cc2ccccc2)cc1	Gal4-VP16 FLuc 1.4µM, RORgamma inh 0.63µM
O=c1c2ccccc2nnn1CSc1nc2ccccc2c(=O)n1Cc1ccco1	Gal4-VP16 FLuc inconclusive, RORgamma inh 2.51µM
Cn1ncc2c(N3CCN(c4ccc(Cl)c(Cl)c4)CC3)ncnc21	none
CN(C)NC(=S)Nc1cccc(C(F)(F)F)c1	Gal4-VP16 FLuc 5.6µM, RORgamma inh 1µM
C=CCn1c(-c2ccccc2OC)n[nH]c1=S	Gal4-VP16 FLuc inconclusive, RORgamma inh 11µM
CN(C)CCCN(C(=O)CCS(=O)(=O)c1ccccc1)c1nc2cc3c(cc2s1)OCO3	Gal4-VP16 FLuc 16µM, RORgamma inh 11µM
S=c1[nH]c2ccccc2o1	RORgamma inh 28µM (no result: CtBP-E1A inh)
CCn1ncc(C2=NOC(C(=O)Nc3ccc4c(c3)OCO4)C2)c1C (stereo not drawn)	Gal4-VP16 FLuc 16µM
CN1/C(=C\C=O)C(C)(C)c2ccccc21	RORgamma inh inconclusive

Screening data: PubChem, National Center for Advancing Translational Sciences (NCATS)
